Hits are enriched below; roughly 15% of the tested compounds scored in any of these assays.
DT40 TDP1 no CPT: qHTS for Inhibitors of human tyrosyl-DNA phosphodiesterase 1 (TDP1): qHTS in cells in absence of CPT. DT40 Tdp1-/- hTDP1 cells, no CPT, ATP luminescence, 48 h. Potency, µM (series often up to 46.2 µM), inactives show at the top dose activity change, negative = growth inhibition, actives largely listed as inhibitors. 420,000 tested, 15% active. AID 686978, 2013; note: nearly all actives have a fitted effect of over 55% in size
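Camptothecin absent (DMSO only). Human TDP1-complemented DT40 knockout cells, 400 cells/well, 37 °C for minimum 48 hr; ATP measured via CellTiter-Glo, 30 min dark incubation, luminescence.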
12-LOX inh: inhibitors of human 12S-lipoxygenase ALOX12. purified 12hLO, xylenol orange hydroperoxide absorbance. Potency, µM (highest dose often 108 µM), without a hit: at the highest dose activity change, negative = inhibition, most hits filed as inhibitors. 580,000 tested, 1.1% active
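Purified human 12hLO at 150 nM in 25 mM Hepes, 0.01% Triton X-100, pH 7.0, preincubated 15 min at room temperature with compound. Reaction started with 40 uM arachidonic acid, 30 min at room temperature. Hydroperoxide measured by Fe-xylenol orange, 573/405 nm absorbance ratio.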
ELG1 repair inh: ELG1-dependent DNA repair inhibition | AID 504467 | Potency, µM (doses to about 46.1 µM), for inactives: at the top dose activity change, negative = inhibition, usual class: inhibitors | HEK293T ELG1-luciferase reporter, luminescence, 16 h; DNA damage induced by 5-fluorouridine | 330,000 tested, 2.3% active; note: nearly all actives have a fitted effect of over 55% in size
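5-Fluorouridine DNA damage + compound/DMSO, 2,000 cells/well, 16 h, 37 °C/5% CO2. ONE-Glo, 30 min RT, luminescence. Readout = decrease in reporter signal.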
DT40 TDP1 CPT: growth inhibition of DT40 Tdp1-/-;hTDP1 cells with camptothecin (screen for TDP1 inhibitors); chicken DT40 Tdp1-/-;hTDP1 cells + 20 nM CPT, ATP luminescence, 48 h; Potency, µM (top dose mostly 46.2 µM), for the others: top-dose activity change, negative = growth inhibition, most hits filed as inhibitors; AID 686979; 420,000 tested, 12% active; note: nearly all actives have a fitted effect of over 55% in size
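Cell growth measured by CellTiter-Glo luminescence after a minimum 48 h, 37 C compound exposure with 20 nM CPT in Tdp1-knockout DT40 cells stably expressing hTDP1, seeded 400/well; qHTS titration format.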
VP16 counter: counter-screen for ROR gamma inhibitors: Gal4-VP16 reporter; Potency, µM (series often up to 53.6 µM), inactives show at the top dose activity, negative = inhibition, hits mostly inhibitors; Drosophila S2 Gal4-VP16 UAS-luciferase, luminescence, 20 h; 310,000 tested, 3.5% active; AID 2546;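 note: Gal4-VP16 expression switched on by copper sulfate through the metallothionein promoter; nearly all actives have a fitted effect of over 50% in size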
RORg inh: inhibitors of mouse ROR gamma transcriptional activity | P51450 | Potency, µM (top dose mostly 53.6 µM), for the others: at the top dose activity change, negative = inhibition, most hits filed as inhibitors | Drosophila S2 Gal4-RORgamma UAS-luciferase reporter, 20 h | 310,000 tested, 5.4% active | AID 2551; note: nearly all actives have a fitted effect of over 60% in size
Target sequence (P51450 whole entry, looked up, the tested form may be a part): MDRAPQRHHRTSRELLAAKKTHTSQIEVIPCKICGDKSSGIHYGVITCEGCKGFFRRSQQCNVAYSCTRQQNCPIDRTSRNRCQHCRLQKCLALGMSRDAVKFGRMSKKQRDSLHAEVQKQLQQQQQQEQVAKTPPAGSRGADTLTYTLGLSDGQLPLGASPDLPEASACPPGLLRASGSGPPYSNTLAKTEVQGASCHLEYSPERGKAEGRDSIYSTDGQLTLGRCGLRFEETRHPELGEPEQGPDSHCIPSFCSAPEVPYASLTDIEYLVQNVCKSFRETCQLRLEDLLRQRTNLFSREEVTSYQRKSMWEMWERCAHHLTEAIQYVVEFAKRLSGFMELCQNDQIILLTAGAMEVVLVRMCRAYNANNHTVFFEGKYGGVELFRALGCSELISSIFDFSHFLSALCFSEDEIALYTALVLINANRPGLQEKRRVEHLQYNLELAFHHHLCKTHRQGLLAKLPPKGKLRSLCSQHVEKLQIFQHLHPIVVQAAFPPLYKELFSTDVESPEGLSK
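Schneider cells (Drosophila), stable Gal4 DBD–ROR gamma + UAS-luc; 1 hr cmpd preincubation; Cu2+ induction 700 uM final; 20 hr ambient; luminescence.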
Numbers without * were called inactive; i = inactive; ? = inconclusive; . = no result given; [ ] = another dose, or the depositor's remark. Calls come from the whole dose curve; as a rule, active = well fitted curve in the direction sought with a large enough effect; inconclusive = small, poorly fitted or top-dose-only effect, or another doubt; inactive = no such curve, though single readings can be large; an effect the other way counts as inactive or inconclusive. % is set by controls: 0 for no effect and ±100 for the full control effect; potency is the fitted concentration of half-maximal effect.

SMILES	DT40 TDP1 no CPT	12-LOX inh	ELG1 repair inh	DT40 TDP1 CPT	VP16 counter	RORg inh
Cc1cnc(C(=O)OCC(=O)c2c[nH]c3ccccc23)cn1	-1%	170%	3%	-16%	.	.
CCCCn1c(=O)[nH]c(=O)c2c1nc(CNc1cccc(F)c1)n2CCC(C)C	.	-29%	.	.	.	.
COc1ccc2[nH]c(=O)c(CN(CC3CCCO3)C(=O)Nc3ccc(F)cc3)cc2c1 (centres undefined)	12µM*	474%	7.3µM*	16µM*	?	-9%
CC(C)(C)c1ccc(Cn2c(Cc3ccccc3)nc3ccccc32)cc1	6.5µM*	-18%	.	7.3µM*	.	.
Nc1c(N=Nc2ccc([N+](=O)[O-])cc2)c(S(=O)(=O)O)cc2cc(S(=O)(=O)O)c(/C=C/c3ccccc3)c(O)c12	14µM*	.	.	10µM*	.	.
S=C(Nc1cc(Cl)cc(Cl)c1)NC1CCN(Cc2ccccc2)CC1	6.5µM*	?	-18%	8.2µM*	?	?
CC(C)C(=O)Nc1ccc(C(=O)NNC(=S)NC(=O)c2cccs2)cc1	?	-11%	0%	?	?	-35%
Cc1oc(-c2ccc3c(c2)OCCO3)cc1C(=O)O	?	21%	1.6µM*	?	1.4µM*	0.89µM*
CC1(C(=O)NCCC(F)(F)F)Cc2c(-c3cccc(C(F)(F)F)c3)ccnc2O1 (centres undefined)	3.3µM*	0%	.	4.6µM*	.	.
COc1ccc2c(c1)OC1=C(C(=O)CCC1)C2C1=C(O)CCCC1=O (centres undefined)	-20%	-26%	-8%	-12%	10%	11µM*
Cc1cccc(/C(N)=N/OC(=O)COc2ccc(Cl)cc2)c1	?	0%	26%	?	3%	15%
COc1ccc(S(=O)(=O)NCC(c2cccnc2)N2CCN(c3ccccc3OC)CC2)cc1C (centres undefined)	?	-3%	-2%	?	-2%	22%
C=CCN1C(=O)N/C(=C/c2ccc(C)o2)C1=O	-77%	-3%	26%	?	5µM*	5.6µM*
COc1cccc(CNC(=O)c2cccc(NC(=O)C3=C(C)OCCS3)c2)c1	?	2%	?	?	2%	8%
O=C(Nc1cccc(C(=O)N2CCCCC2)c1)c1ccc(Cl)cc1	21µM*	i	2%	?	-6%	23%
O=C(c1ccc2c(c1)N(Cc1c(F)cccc1Cl)C(=O)c1ccccc1S2)N1CCCC1	23µM*	0%	.	?	.	.
C=CCNC(=O)COc1ccc(Oc2ccccc2)cc1	26µM*	-21%	13%	15µM*	-7%	2%
COc1ccc(CN2C(=O)[C@@H]3C[C@@H](O)CN3C3(CN(Cc4cnc[nH]4)C3)C2=O)cc1	.	57%[176 µM]	.	.	.	.
CCN(CC)c1nc2ccccc2nc1C(=O)Nc1cc(C)ccc1C	.	-2%	.	.	.	.
O=C(Nc1ccccc1)c1ccc2c(c1)OCCO2	-17%	-3%	?	-21%	-17%	?
COc1cc(CNC(=O)c2cc(-c3cc(F)ccc3OC(C)C)n[nH]2)cc(OC)c1	?	-5%	.	16µM*	.	.
CN(C)[S+](=O)([O-])c1ccc2c(c1)OCCN(Cc1cccc(Cl)c1)C2	.	-26%[176 µM]	.	.	.	.
Cc1ccccc1-c1cc(=O)c2cc(NC(=O)c3cccs3)ccc2o1	.	-26%	.	.	.	.
Cc1oc2cc(OCC(=O)NC3CC3)ccc2c(=O)c1-c1ccc(Cl)cc1	.	-5%	.	.	.	.
CC1CCc2[nH]c3ccc(C(=O)N(C)CC(=O)Nc4ccc(F)cc4)cc3c2C1 (centres undefined)	10µM*	-10%	-4%	?	3%	?

Assay outcomes: PubChem BioAssay, National Center for Advancing Translational Sciences (NCATS)
